Reference: PubChem BioAssay (Tox21)
Results filed as inconclusive are left out. Values without a mark were called inactive. Activity calls are given as the source filed them. Calls follow the shape of the dose curve; as a rule, active = well fitted cell-killing curve with a large enough effect in the repeat runs; inconclusive = weak or mixed curves, or effect the other way; inactive = flat fitted curve, though single readings scatter.
% is scaled to controls: 0 for no effect and ±100 for the full control effect; potency is read from the fitted curve at half-maximal effect.

Experiment: Human pregnane X receptor (PXR) small molecule agonists, qHTS cell viability counter screen (AID 1346977); also: nearly all actives have a fitted effect of over 50% in size
Conditions: PXR-Luc HepG2 viability, CellTiter-Fluor, 24 h; series mostly up to 92.4 µM; activity change, negative = cytotoxicity: at the top concentration
Text: U.S. Tox21 Program National Center for Advancing Translational Sciences [NCATS] NIH Chemical Genomics Center [NCGC] U.S. Environmental Protection Agency [EPA] National Institutes of Environmental Health Sciences [NIEHS] National Toxicology Program [NTP] U.S. Food and Drug Administration [FDA] Tox21 Assay Overview: The human pregnane X receptor (hPXR) regulates the expression of several drug metabolizing enzymes and induction of these proteins is a major mechanism for developing drug resistance in cancer. One such key enzyme catalyzing the drug metabolism is cytochrome P450 3A4 (CYP3A4). Changes in CYP3A4 expression affect drug metabolism, thereby reducing the therapeutic efficacy and altering toxicological response to a drug and which finally causes adverse drug interaction. To screen Tox21 libraries for compounds that activate hPXR-mediated CYP3A4 gene expression, PXR-Luc HepG2 cells were used. Also cytotoxicity of the compounds was tested in parallel by measuring the cell viability using CellTiter-Fluor assay system in the same wells.
Tox21 Assay Protocol Summary: PXR-Luc HepG2 cells were dispensed at 2,000 per well in 5uL of assay medium containing 5% charcoal-stripped FBS into white solid bottom 1536-well plates (Corning Life Sciences, Corning, NY) using a Multidrop Combi (Thermo Scientific, Waltham, MA) dispenser. The assay plates were incubated at 37 C and 5% CO2 for 5hr, and then 23nL of compounds dissolved in DMSO and positive control were transferred using a Pintool station (Wako, San Diego, CA). The assay plates were incubated at 37C and 5% CO2 for 24hr. For cytotoxicity read, after 23hr incubation at 37C, 1uL CellTiter-Fluor reagent (Promega Corporation, Madison, WI) was added to each well of the assay plates using Flying Reagent Dispenser (FRD, Aurora Discovery, San Diego, CA). After 1hr incubation at 37C and 5% CO2, the fluorescence signal was quantified using a ViewLux plate reader (PerkinElmer, Shelton, CT).
With CCCCOc1cc(C(=O)OCCN(CC)CC)ccc1N the “activity change, negative = cytotoxicity” value was -25.2% [at 42.5 µM].
In the case of Oc1ccc(Sc2ccc(O)cc2)cc1, the “activity change, negative = cytotoxicity” value is reported as -19.7%.
For Cn1c(=O)c2c(ncn2CC(O)CO)n(C)c1=O (stereo not given), the “activity change, negative = cytotoxicity” value was 10.7% [at 42.5 µM].
In the case of Cn1sccc1=O, the “activity change, negative = cytotoxicity” value is reported as -1.12%.
For CCCCCCCCCCCCCCC1CO1 (stereo not given), the “activity change, negative = cytotoxicity” value was 1.83%.
For CCOc1nc2cccc(C(=O)O)c2n1Cc1ccc(-c2ccccc2-c2nn[nH]n2)cc1, the “activity change, negative = cytotoxicity” value was 6.8% [at 42.5 µM].
In the case of CCCOc1ccc2nc(NC(=O)OC)[nH]c2c1, the “activity change, negative = cytotoxicity” value is reported as -1.66% [at 42.5 µM].
In the case of CCOc1ccc(NC(=O)CC(C)=O)cc1, the “activity change, negative = cytotoxicity” value is reported as 7.58%.
In the case of CC(C)(Oc1ccc(Cl)cc1)C(=O)OCCCOC(=O)C(C)(C)Oc1ccc(Cl)cc1, the “activity change, negative = cytotoxicity” value is reported as 10.1% [at 42.5 µM].
For CCN(CC)CCOC(=O)C1(c2ccccc2)CCCC1, the “activity change, negative = cytotoxicity” value was -17.5% [at 42.5 µM].
For CCCCCc1ccc(N)cc1, the “activity change, negative = cytotoxicity” value was -10.9%.
With Cc1cc(C)c(S(=O)(=O)O)cc1N=Nc1cc(S(=O)(=O)O)c2ccccc2c1O the Potency was 24.3 µM (active).
For N#Cc1cc2ccccc2c2ccccc12, the “activity change, negative = cytotoxicity” value was -5.45%.
With O=C1Nc2cc(Cl)ccc2Oc2ccccc21 the “activity change, negative = cytotoxicity” value was 28.9% [at 42.5 µM].
In the case of O=C(c1ccc(O)cc1)c1ccc(O)cc1, the “activity change, negative = cytotoxicity” value is reported as 0.187%.
For c1ccc(-c2nc[nH]c2-c2ccccc2)cc1, the “activity change, negative = cytotoxicity” value was -1.22% [at 42.5 µM].
With Cc1ccc(O)c([C@H](CCN(C(C)C)C(C)C)c2ccccc2)c1 the Potency was 11.9 µM (active).
With Cc1cccc(OCCOc2cccc(C)c2)c1 the “activity change, negative = cytotoxicity” value was 12.7%.
For C#CCOC(=O)[C@@H](C)Oc1ccc(Oc2ncc(Cl)cc2F)cc1, the “activity change, negative = cytotoxicity” value was 2.81%.
In the case of CC(C)(C)C1CCCCC1O (stereo not given), the “activity change, negative = cytotoxicity” value is reported as 22.6%.
In the case of Nc1nc(CC(=O)O)cs1, the “activity change, negative = cytotoxicity” value is reported as 17.8%.
For CCCCCCOC(=O)CCC, the “activity change, negative = cytotoxicity” value was -26.2%.
For CCCCCC/C=C/C=O, the “activity change, negative = cytotoxicity” value was 14.9%.
With O=C(O)C1CCC(C(=O)O)CC1 (stereo not given) the “activity change, negative = cytotoxicity” value was 3.93%.
With O=C(O)c1cccc(N(Cc2cccnc2)c2ccc(OC(F)F)c(OC(F)F)c2)c1 the “activity change, negative = cytotoxicity” value was -13.7%.
In the case of SC1CCCC1, the “activity change, negative = cytotoxicity” value is reported as 4.03%.
With CC(=O)c1c(C)c([N+](=O)[O-])c(C(C)(C)C)c([N+](=O)[O-])c1C the “activity change, negative = cytotoxicity” value was 14.5%.
For C=CC(=O)OCCOC(=O)CCC(=O)O, the “activity change, negative = cytotoxicity” value was 3.75%.
In the case of CC(CN)CCCN (stereo not given), the “activity change, negative = cytotoxicity” value is reported as 5.19%.
In the case of CCCCCCc1ccc(N)cc1, the “activity change, negative = cytotoxicity” value is reported as -3.6%.
For Cc1cc(CC(=O)O)c(C)n1-c1ccc(Cl)cc1, the “activity change, negative = cytotoxicity” value was 4.86% [at 42.5 µM].
For CC(=O)N(CC(=O)N(C)C)c1ccccc1, the “activity change, negative = cytotoxicity” value was 11.6% [at 42.5 µM].
In the case of CC(=O)SCc1ccco1, the “activity change, negative = cytotoxicity” value is reported as 3.58%.
In the case of CNS(=O)(=O)Cc1ccc2[nH]cc(CCN(C)C)c2c1, the “activity change, negative = cytotoxicity” value is reported as 4.39% [at 42.5 µM].
For CCCCCCCCCC=O, the “activity change, negative = cytotoxicity” value was 2.5%.
For COCCCCCCCCOCCC[Si](C)(O[Si](C)(C)C)O[Si](C)(C)C, the Potency was 30.6 µM (active).
In the case of Cc1ccccn1, the “activity change, negative = cytotoxicity” value is reported as 0.805%.
In the case of Nc1nc(N)c2nc(CNc3ccc(C(=O)N[C@@H](CCC(=O)O)C(=O)O)cc3)cnc2n1, the “activity change, negative = cytotoxicity” value is reported as -12.8%.
In the case of CC(=O)OC/C=C/c1ccccc1, the “activity change, negative = cytotoxicity” value is reported as 12.1%.
With O=C(O)[C@@H]1[C@H]2C[C@H]3c4[nH]c5ccccc5c4CCN3C[C@@H]2CC[C@@H]1O the “activity change, negative = cytotoxicity” value was 3.86% [at 42.5 µM].
